From PubChem
IP6K1 inhibitor: IP6K1 kinase inhibition; AID 1645851; IP6K1 kinase, ADP-Glo luminescence, 2 h; stronger effect = lower value; actives 0.81% (n = 140,000); activity change, % (series mostly up to about 58 µM); in the data active = activity change below about -25%; note: % is set by controls: 0 for no effect and ±100 for the full control effect
Target sequence (Q92551 whole entry, looked up): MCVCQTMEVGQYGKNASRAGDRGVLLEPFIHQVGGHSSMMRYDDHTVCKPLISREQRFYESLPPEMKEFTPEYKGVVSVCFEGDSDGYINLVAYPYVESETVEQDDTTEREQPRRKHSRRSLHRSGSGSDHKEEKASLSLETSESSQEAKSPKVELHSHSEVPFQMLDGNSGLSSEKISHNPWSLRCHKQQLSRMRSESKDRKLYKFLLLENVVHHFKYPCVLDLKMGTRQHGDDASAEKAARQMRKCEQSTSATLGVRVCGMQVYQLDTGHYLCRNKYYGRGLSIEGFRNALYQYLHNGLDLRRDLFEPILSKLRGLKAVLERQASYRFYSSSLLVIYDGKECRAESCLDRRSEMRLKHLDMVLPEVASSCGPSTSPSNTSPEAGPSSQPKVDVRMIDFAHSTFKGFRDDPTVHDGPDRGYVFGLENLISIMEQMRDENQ
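ADP-Glo luminescence measures ADP made by human IP6K1 during a 2 h RT reaction with ATP/IP6 (mix at 1.3 mM/130 uM); top library doses 57.5 and 19.1 uM final.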
SNCA expr inh: SNCA gene expression inhibition | HEK-293 SNCA-luciferase knock-in, luminescence, 24 h | Potency, µM (series often up to 57.2 µM), for the others: at the top dose activity change, negative = inhibition, most hits filed as inhibitors | actives 0.17% (n = 140,000);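 note: potency is the fitted concentration of half-maximal effect; plate controls were DMSO cells for no effect and cell-free wells for full effect; nearly all actives have a fitted effect of over 45% in size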
HEK293 viab: cell viability loss counter-screen; HEK-293-SNCA-luc viability, GF-AFC fluorescence, 24 h; Potency, µM (top dose mostly 57.1 µM), inactives show at the highest dose activity change, negative = cytotoxicity, usual class: cytotoxic; actives 0.12% (n = 150,000);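 note: potency is the fitted concentration of half-maximal effect; 0% = DMSO-treated cells and -100% = medium-only wells without cells; nearly all actives have a fitted effect of over 30% in size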
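Cytotoxicity counterscreen: after 24 h compound treatment of genome-edited SNCA-luciferase HEK-293 cells, live-cell protease substrate GF-AFC read by fluorescence after 30 min; activity scaled between DMSO (0%) and medium-only (-100%), curves Hill-fitted.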
KDM5B inh: KDM5B demethylase inhibition. KDM5B demethylase, FDH-coupled NADH fluorescence (FDH is formaldehyde dehydrogenase). Potency, µM (doses to about 57.7 µM), usual class: inhibitors. actives 2.6% (n = 220,000); note: potency is the fitted concentration of half-maximal effect; 0% is about no effect; nearly all actives have a fitted effect of over 70% in size
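Inhibition is measured as reduced NADH fluorescence generation from FDH coupling to formaldehyde release. Truncated KDM5BΔAP at 200 nM final acts on H3K4me3 peptide (12.5 µM in substrate mix) in pH 7.5 HEPES buffer with Tween-20, 30 min, room temperature.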
IP6K1 inh cnf: human IP6K1 inhibition, confirmatory; recombinant IP6K1 kinase, ADP-Glo luminescence, 2 h; shares compounds with IP6K1 inhibitor; actives 13% (n = 1,200); Potency, µM (top dose mostly 49 µM), inactives show at the highest dose activity change, negative = inhibition, hits mostly inhibitors; note: potency is the fitted concentration of half-maximal effect; % is set by controls: 0 for no effect and ±100 for the full control effect; nearly all actives have a fitted effect of over 65% in size
* = called active by the depositor; i = inactive; ? = inconclusive; . = no result shown; [ ] = another dose, or the depositor's remark. This is a sample that favours compounds with a hit; in the whole collection about 2.8% have one here. Unless noted, calls come from the whole dose curve; as a rule, active = well fitted curve in the direction sought with a large enough effect; inconclusive = small, poorly fitted or top-dose-only effect, or another doubt; inactive = no such curve, though single readings can be large; an effect the other way counts as inactive or inconclusive.

SMILES	IP6K1 inhibitor	SNCA expr inh	HEK293 viab	KDM5B inh	IP6K1 inh cnf
Cc1cnc(Nc2ccc(OCCN3CCCC3)cc2)nc1Nc1cccc(S(=O)(=O)NC(C)(C)C)c1	-0.5	34.9%	?	.	25.0%
COc1ccc2cc(C(=O)N3CC4CC(C3)[C@H]3CCCC(=O)N3C4)[nH]c2c1 (stereo partly specified)	24.6	9.8%	6.3%	i	.
CCn1c2ccccc2c2cc(CN3CCN(Cc4ccccc4C)CC3)ccc21	-28.4*	10.2%	0.3%	?	5.3%
c1cc(N[C@@H]2CCNC2)nc(-c2cnc3ccc(-c4cn[nH]c4)cn23)c1	-38.5*	?	-40.4%	.	?
O=c1c2cnc(N3CCc4ccccc4C3)nc2ccn1-c1ccccc1F	.	.	.	i	.
CCOc1ccc(-c2cnc(NCc3ccc(OC)cc3OC)n2C)cc1	-25.4*	-4.6%	-5.7%	?	-12.0%
O=C(Cc1ccccc1)Nc1sc2c(c1C(=O)Nc1ccccc1Cl)CCCCC2	-1.5	-22.9%	3.0%	i	.
Cc1cc(Nc2nc(NC(C)c3ncc(F)cn3)ncc2Cl)n[nH]1 (stereo unspecified)	-0.8	.	-5.3%	.	-11.2%
C=C1CCC2C(C)(C)C(O)CCC2(C)C1CCC(C)CCO (stereo unspecified)	-30.3*	.	0.9%	.	?
Cc1ccc(CC(=O)NCc2nc(-c3ccccc3)no2)cc1	-26.6*	13.8%	10.5%	i	-14.7%
CC(=O)Nc1ccc(-n2c(CCC(=O)O)ccc2-c2ccc(Br)cc2)cc1	-41.2*	-8.3%	1.7%	?	-8.4%
COc1ccc(-n2c(=O)c3c4c(sc3n(Cc3cc(=O)n5c(C)cccc5n3)c2=O)CCC4)c(OC)c1	-39.2*	-9.4%	?	?	-9.6%
O=[S+]1([O-])NC2(CCN(CC3CC3)CC2)COc2ccccc21	15.4	-24.1%	5.6%	?	.
O=C1CC(c2ccccc2)Sc2nc(-c3ccc(F)cc3)nn21 (stereo unspecified)	-26.6*	-1.9%	10.4%	i[11.5 µM]	1.9%
CN(C)c1ccc2nc3ccc(=[N+](C)C)cc-3sc2c1	-29.6*	56.0%[25.6 µM]	?	.	14.6µM*
COc1cc(C)c(-c2nc(CN3CCCC(CN)C3)c(C)o2)cc1C (stereo unspecified)	5.4	?	?	?	.
CC(C)N(CC1CC1)C(=O)CC1COc2ccc(C(=O)N(C)C)cc2N1C (stereo unspecified)	7.0	8.9%	10.9%	?	.
CCCCN(Cc1ccccc1)S(=O)(=O)c1cc(Br)cc2c1N(C(C)=O)CC2	-27.0*	24.2%	1.4%	i	10.1%
O=C(NCCc1ccccc1)c1ccc2nc(N3CCCCC3)sc2c1	-30.8*	181.1%	13.8%	i	-17.7%
CCCCCn1nc(C(=O)Nc2nc3ccc(OCC)cc3s2)c2ccccc2c1=O	.	.	.	i	.
O=C(NCc1ccccn1)c1ccc(F)cc1	.	.	.	i	.
COc1cccc(NC(=O)C2(C)CCc3cnc(NCc4ccccc4)nc32)c1 (stereo unspecified)	24.3	-10.4%[87.6 µM]	-19.2%[87.6 µM]	i	.
COc1cccc(CNc2ncc(-c3ccc(Br)cc3)n2C)c1	-35.2*	28.6%	-7.6%	?	?
CCNc1nc2c(s1)C(c1cccc(F)c1)CC(=O)N2 (stereo unspecified)	-70.6*	-1.2%	-0.3%	25.1µM*	16.4µM*
COc1cccc(CCC(=O)N2CC(c3noc(COc4ccc(C)cc4)n3)C2)c1	14.1	2.1%	6.1%	i	.
SMILES	IP6K1 inhibitor	SNCA expr inh	HEK293 viab	KDM5B inh	IP6K1 inh cnf
COc1cccc(-n2cnc3cc(C(=O)NC4CCCC4)ccc3c2=O)c1	.	.	.	i	.
O=C(Cc1ccccc1)Nc1sc2c(c1C(=O)Nc1cccc(Cl)c1)CCCCC2	-28.9*	10.7%	-12.0%	i	3.4%
O=C(CCC(=O)OCC(=O)c1cccc([N+](=O)[O-])c1)Nc1cc(C(F)(F)F)ccc1Cl	.	.	.	i	.
OC[C@H]1C[C@@H](NCc2cccc3c2OCO3)[C@H](O)[C@@H]1O	-26.4*	2.1%[87.6 µM]	1.1%[87.6 µM]	i	?
COc1ccc2oc(=O)c(-c3csc(Nc4cc(Cl)ccc4OC)n3)cc2c1	.	.	.	i	.
Cc1ccc(-c2ccc3nnc(CNC(=O)Cc4cccs4)n3n2)cc1C	8.5	17.5%	0.2%	?	41.4%
O=C(Nc1cnc(N2CCN(c3ccccc3)CC2)c(C(=O)O)c1)c1cccs1	-27.8*	-1.9%	-20.7%	?	?
CN1CC2(CCCN(CC3CC3)C2)c2cc(C(=O)Nc3ccn(C)n3)ccc21 (stereo unspecified)	38.8	-7.6%[87.6 µM]	1.5%[87.6 µM]	?	.
O=C(Cn1nc2c(cc1=O)CCCCC2)NC1CCCc2c1[nH]c1c(Cl)cccc21 (stereo unspecified)	7.1	-10.2%	12.9%	i	.
O=S(=O)(c1ccccc1)c1nc(-c2ccc(F)cc2)oc1NCc1ccccc1	9.8	39.8%	-5.1%	?	.
NC(=O)c1ccc(Nc2cnc3ccc(-c4ccccc4)nn23)cc1	-29.4*	61.3%[87.6 µM]	9.5%[87.6 µM]	i	-21.6%
COc1cccc(CNC(=O)Nc2cccc(-c3ccc(N4CCOCC4)nn3)c2)c1	-38.8*	?	-3.0%	i	?
Cc1ccc2c(C(=O)N3CCN(c4ccc(F)cc4)CC3)cc(NC(=O)C(C)C)cc2n1	21.8	-2.1%	15.6%	?	.
COc1cccc(C(=O)NCCn2ccn3nc(-c4ccc(F)cc4)cc3c2=O)c1OC	-6.9	-14.4%	?	i	.
COc1cc2c(cc1OC)C(C[C@H]1CN(C(=O)c3ccc(C#N)cc3)CC[C@H]1CC(=O)O)=NCC2	6.2	1.7%	13.3%	i	.
COc1ccc(C2Cn3nnc(C(=O)N4CCN(C(=O)CCc5ccccc5)CC4)c3CO2)cc1 (stereo unspecified)	-25.5*	?	-4.4%	?	21.0%
CCCCCn1c(CCCNC(=O)c2ccc(Cl)cc2)nc2ccccc21	-39.4*	-16.5%	-5.9%	i	-7.9%
CCCS(=O)(=O)Nc1ccc(F)c(C(=O)c2c[nH]c3ncc(Cl)cc23)c1F	-31.1*	12.1µM*	?	.	?
CCCN(CC1CCOC1)S(=O)(=O)c1ccc(F)cc1F (stereo unspecified)	0.1	-8.7%	-4.9%	i	.
CCS(=O)(=O)c1ncc(Cl)c(C(=O)Nc2c(C(=O)Nc3cccc(C)c3)oc3ccccc23)n1	-5.0	19.1%	-5.7%	i	.
CCN1CCN(C(c2ccc(F)cc2)c2sc3nc(-c4ccco4)nn3c2O)CC1 (stereo unspecified)	-29.5*	45.7%	?	i	?
O=C(Nc1nccs1)c1ccc2c(c1)OCCN(c1ccccc1)C2	-6.3	23.6%[87.6 µM]	5.5%[87.6 µM]	?	.
O=C(N[C@H]1[C@@H]2CCO[C@@H]2[C@@H]1C1CCCC1)c1ncc(F)cc1F	46.2	7.0%	-0.4%	i	.
Cc1cnc(Nc2cccc(CN3CCOCC3)c2)nc1Nc1cccc(S(=O)(=O)NC(C)(C)C)c1	-8.6	-9.4%	-14.2%	.	3.3%
O=C(CN1C(=O)COc2ccc(S(=O)(=O)NC3CCCC3)cc21)Nc1ccc(Cl)cc1F	-27.9*	10.2%	-29.7%	i	12.7%
